Data taken from PubChem BioAssay AID757 (NMMLSC, 2007).
Among all 190,000 compounds or so, about 520 (0.27%) were called active. Not shown: some 2% with an inconclusive outcome. What follows is part of a selection rich in actives, with near analogues and random picks from the rest. Values without a mark were called inactive.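 How the source made its calls: active means GTP binding activity at least 20 points away from the 100% control level, either lower or higher; inconclusive means compound flagged as likely green fluorescent, judged across all proteins; inactive means the rest.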

What follows are compounds tested against Ras-related C3 botulinum toxin substrate 1 (Homo sapiens) (UniProt P63000) (assay: wildtype Rac1 GTP binding modulators, primary screen, biochemical, GST-Rac1 beads, flow cytometry, multiplex (AID 757)). Conditions: fluorescent GTP binding, at 10 µM, actives lie on both sides, 0 = cold GTP competed, 100 = untreated.

Compound | GTP binding activity (% of control)
CCc1nc(C)cn1S(=O)(=O)c1cc([N+](=O)[O-])ccc1Cl | 96%
COC(=O)Cn1cc(/C=C/[N+](=O)[O-])c2ccccc21 | 93%
COCCn1c(C)cc(C(=O)CSc2nc3ccccc3c(=O)n2C(C)COC)c1C (stereo not given) | 97%
Cc1ccc(Nc2c(F)c(F)c(F)c(F)c2C(=O)O)c(C)c1 | 154% [activator] (active)
Cc1cccc(NC(=S)N2CCC(O)CC2)c1C | 100%
COc1ccc(C)cc1-n1nnnc1SCc1nc2ccccc2c(=O)[nH]1 | 98%
OCCC1CN(Cc2ccc(Oc3ncccn3)cc2)CCN1CCc1ccccc1 (stereo not given) | 98%
CC(NC(=O)COC(=O)c1ccc2c(c1)OCO2)c1ccccc1 (stereo not given) | 101%
Cc1nc(-c2ccccc2)sc1C(=O)/C=C/N(C)C | 96%
CC(C)(C)c1ccc(C(=O)CSc2ncn[nH]2)cc1 | 105%
O=C(/C=C/c1ccc(Cl)cc1Cl)c1cccnc1 | 92%
COc1cccc(CNC(=O)CCC2CCCN(C(=O)c3cc(C)[nH]n3)C2)c1 (stereo not given) | 100%
CC1CN(CCCOc2ccccc2-c2ccccc2)CC(C)O1 (stereo not given) | 94%
O=C(N1CCCCC1)N1CCN(C(=O)N2CCCCC2)CC1 | 98%
COC(=O)CC1=NN(c2ccccc2)C(=O)C1 | 101%
C/C(=N\OCC(=O)Nc1ccc(Br)cc1)c1cccs1 | 93%
O=C(O)/C=C/c1cn(Cc2ccccc2)nc1-c1cccs1 | 157% [activator] (active)
Cc1ccc(CSc2nc3[nH]ncc3c(=O)[nH]2)cc1 | 77% (active)
Cc1ccc(NC(=S)NC(=O)c2ccc(-c3ccccc3)cc2)c(C)c1 | 99%
O=C(NCCCN1CCOCC1)c1ccc(N2CCCC2)c([N+](=O)[O-])c1 | 99%
O=C(CC1CCCCC1)NCc1ccc(F)cc1 | 100%
COc1ccc2ccccc2c1CNc1nnnn1C | 93%
COc1ccc(Br)cc1/C=N/Nc1ccc(Cl)c(C(=O)O)c1 | 93%
O=C(CNC1CCCCC1)NCC1(c2ccccc2)CCCC1 | 98%
CN(C)CCN=c1cc(-c2ccccc2)oc2ccc(Cl)cc12 | 102%

Compound | GTP binding activity (% of control)
COC(=O)C1=C(C)NC(=O)/C1=C/c1ccc(CNS(=O)(=O)c2ccc(C)cc2)o1 | 100%
CN(CC(=O)N1CCN(c2ccccc2)CC1)S(=O)(=O)c1cccs1 | 101%
Cc1ccc(C(=O)CS(C)(=O)=O)cc1 | 101%
COc1cc(C(=S)NCc2ccccc2)cc(Br)c1O | 79% (active)
CCOC(=O)CSC1=N/C(=C/c2ccc(-n3cncn3)cc2)C(=O)N1C(C)=O | 96%
O=C(O)COc1ccc(/C=N/O)cc1Br | 92%
O=C(Nc1ccccc1C(=O)N1CCOCC1)c1ccc(Cl)cc1 | 98%
Cc1cc(C)cc(C(=O)NCC(=O)OCC(=O)N2CCCCC2)c1 | 99%
Cc1nc2ccc(NC(=S)N3CCC(C)CC3)cc2nc1C | 100%
CCOC(=O)c1ccc(NC(=S)N2CCCC2)cc1 | 96%
COC(=O)c1cc2nc(-c3ccccc3)cc(C(F)(F)F)n2n1 | 99%
CC(=O)NCCC(=O)Nc1cc(S(=O)(=O)N2CCOCC2)ccc1N1CCOCC1 | 100%
CCn1cc(C(=O)Nc2cc(C)ccc2C)c(=O)c2ccc(C)nc21 | 100%
CN1C(=O)/C(=C/c2ccc(C(=O)NC3CCCC3)cc2)Oc2ccccc21 | 99%
COc1cc2c(cc1OC)CC1(CCCCC1)N=C2 | 102%
O=c1cc(O)c(-c2cccc(C(F)(F)F)c2)c(Cl)[nH]1 | 97%
CCCSc1nc2[nH]ncc2c(=O)[nH]1 | 100%
O=S(=O)(NCc1ccccc1)c1ccc(S(=O)(=O)N2CCCC2)cc1 | 102%
COc1ccc(CC(NC(C)=O)C(=O)NC2CCN(C(=O)C3CC3)CC2)cc1OC (stereo not given) | 101%
O=C(Nc1cccnc1)c1ccc(Cl)c([N+](=O)[O-])c1 | 98%
COc1ccc(S(=O)(=O)N2CCOCC2)cc1C(=O)Nc1nc2ccccc2s1 | 75% (active)
CC1CCC2(CC1)NC(=O)N(Cc1nnc(-c3cccs3)o1)C2=O (stereo not given) | 94%
Oc1ccccc1N1CCN(C(=S)NCc2ccccc2)CC1 | 103%
Cc1cc(C)cc(NC(=O)CSc2ccccc2)c1 | 95%
CCOC(=O)Cc1ncccc1C(=O)Nc1ccc(OC)cc1 | 100%

Compound | GTP binding activity (% of control)
Cc1cnc(C(=O)N2CCCC(C(=O)c3ccc(C(F)(F)F)cc3)C2)cn1 (stereo not given) | 100%
COc1cc(NS(=O)(=O)c2ccc(NC(=O)c3ccc(S(=O)(=O)N4CCCCC4)cc3)cc2)ncn1 | 95%
O=C(CSc1ccccc1)Nc1ccc(NC(=O)c2ccco2)cc1 | 101%
COc1ncnc2sc3c(c12)CCCC3 | 104%
COc1ccc(NC(=O)c2c(SC)nsc2SC)cc1 | 110%
CCOc1ccc(NC(=O)NNC(=O)c2ccc(Cl)cc2Cl)cc1 | 96%
CC1CCC(NC(=O)C2c3ccccc3C(=O)N2Cc2ccc3c(c2)OCO3)CC1 (stereo not given) | 99%
Cn1ncc(N2CCN(S(=O)(=O)c3ccc(Br)cc3)CC2)c(Cl)c1=O | 99%
CCN(CC)CCCNC(=O)Cn1cnc2sc(C)c(S(=O)(=O)N3CCN(c4ncccn4)CC3)c2c1=O | 93%
CC1CC1C(=O)OCC(=O)c1c(N)n(C)c(=O)n(C)c1=O (stereo not given) | 92%
O=C(CSc1ccccc1)Nc1ccc(C(=O)Nc2cccc(O)c2)cc1 | 75% (active)
Cc1ccc(SC(CC(=O)c2ccc(C(C)(C)C)cc2)C(=O)O)cc1 (stereo not given) | 79% (active)
O=C(c1cn2ccccc2n1)N1CCc2c([nH]c3ccccc23)C1c1ccccn1 (stereo not given) | 98%
CN(C)/N=C/c1cn(-c2ccccc2)nc1-c1cccnc1 | 101%
O=C(NCCCN1CCOCC1)c1ccc([N+](=O)[O-])cc1[N+](=O)[O-] | 102%
CC/C(O)=C1\C(=O)CC(C)(C)CC1=NCCc1nc2ccccc2[nH]1 | 106%
COc1ccc(C)cc1NC(=S)Nc1ccccc1SC | 100%
CCn1ccnc1CN(C)Cc1nc(-c2ccc3c(c2)OCO3)no1 | 99%
CC(Oc1ccc(Br)cc1Br)C(=O)NC1CCCC1 (stereo not given) | 96%
O=[N+]([O-])c1cccc(Nc2c3ccccc3nc3ccccc23)c1 | 93%
CC(=O)c1c(C)[nH]c(C(=O)Nc2cc(S(=O)(=O)N(C)C)ccc2C)c1C | 97%
COc1cccc(OCCCN2CCCCCC2)c1 | 95%
CCCCCN1CC(O)=C(c2ccccc2)C1=N | 104%
CC(=O)NC(Cc1ccc(F)c(F)c1)C(=O)NC1CCN(C(=O)c2ccc(C)cc2)CC1 (stereo not given) | 103%
O=C(NCCCN1CCOCC1)c1ccccc1NS(=O)(=O)c1ccc(Br)cc1 | 100%

Compound | GTP binding activity (% of control)
COc1ccc(CC(NC(C)=O)C(=O)NC2CCN(C(=O)c3ccc(OC)c(OC)c3)CC2)cc1OC (stereo not given) | 98%
Cn1cnnc1SCc1nnc(-c2ccccc2Br)o1 | 87%
CNC(=S)Nc1ccc([N+](=O)[O-])cc1 | 101%
CCOc1ccc(CN2CCN(Cc3ccon3)CC2CCO)cc1 (stereo not given) | 99%
CC1(C)OC(=O)C(=CNC(CO)C(=O)O)C(=O)O1 (stereo not given) | 100%
O=C(NC1CCCCC1)C1CCCN(S(=O)(=O)c2ccc(Br)s2)C1 (stereo not given) | 100%
Cc1ccc(Cl)cc1NC(=O)c1ccccn1 | 90%
CN1CCN(C(=O)CCc2ncc(C(F)(F)F)cc2Cl)CC1 | 96%
CCCNC(=S)N1CCCC(c2nc3ccccc3[nH]2)C1 (stereo not given) | 97%
COc1cc(/C=N/NC(=S)Nc2cccnc2)cc(OC)c1O | 77% (active)
COc1ccc(/C=N/NC(=O)CNC(=O)c2ccc(S(=O)(=O)N3CCCC3)cc2)c(OC)c1 | 98%
COc1cc(CNC2CCCC2)c(Br)cc1OCc1ccccc1 | 96%
CC(C)NC(=O)c1ccc(Cl)cc1Cl | 103%
CN(C)c1ccc(C(=S)N2CCN(C(=S)Nc3ccc(Cl)cc3)CC2)cc1 | 98%
O=C(Nc1ccccc1)N1CCN(C(=O)Nc2ccccc2)CC1 | 94%
CCOC(=O)c1sc(NC(=O)c2cc(S(=O)(=O)N3CCOCC3)ccc2C)nc1C | 102%
Oc1ccccc1C=NC1CCCCC1N=Cc1ccccc1O (stereo not given) | 100%
CCN(CCCNC(=O)CCn1c(=O)[nH]c2ccsc2c1=O)c1ccccc1 | 99%
Cc1ccc(N(C(=O)Cc2cccs2)C(C(=O)NCC2CCCO2)c2ccncc2)cc1 (stereo not given) | 108%
CCOc1ccc(N2CC(C(=O)NCCN3C(=O)S/C(=C\c4cccnc4)C3=O)CC2=O)cc1 (stereo not given) | 95%
CCOC(=O)CCCN1CC(O)=C(c2nc3ccccc3s2)C1=N | 102%
O=C(NNC(=O)c1ccc(Cl)cc1Cl)c1cccs1 | 96%
CC(C)OC(=O)Cn1nc(C(F)(F)F)c2c1CCCC2 | 93%
Cc1cc(OCCCN2CCN(Cc3ccccc3)CC2)ccc1[N+](=O)[O-] | 85%
COc1ccc(NC(=O)c2cc3nc(-c4ccccc4)cc(C)n3n2)cc1OC | 78% (active)
